Among all 65,000 compounds or so, about 2,100 (3.2%) showed an effect of 50% or more. The median lay at about -52%. Many of the other results were omitted from the sample, so strong results are more common in it than they were.
Test system: Plasmodium falciparum
Test: Screen against P. falciparum Asexual Blood Stage (ABS), at 5uM
Format: functional, Dd2
Settings: tested at 5 uM

First: CC(C)c1nc(C2CCCNC2)no1 (configuration not stated)
Second: CNc1cc(C2CCCNC2)nc(C)n1 (configuration not stated)
The INHIBITION of the first is higher: -62.1% for the first, -80.8% for the second.

Going from `Cc1cc(Cc2ccccc2C)cc(C2CCCNC2)n1` (configuration not stated) to `Cc1cccc(CN2CCC(Cc3ccccc3F)CC2)n1`, the INHIBITION rises from 78.9% to 94%.

First: CCCN1CCN(C(=O)c2ccnc(N)c2)[C@H]2CS(=O)(=O)C[C@H]21
Second: Cc1nc(CN2C[C@@H]3CN(C(=O)Cc4ccccn4)C[C@@H]3C2)cs1
The INHIBITION of the first is lower: -88.3% for the first, -41.5% for the second.

Going from `O=C1[C@@H]2CCN(Cc3ccoc3)C[C@@H]2OCCN1c1cccnc1` to `O=C(N1CCCO1)[C@@]12CCO[C@@H]1CCN(Cc1cccnc1)C2`, the INHIBITION falls from 23.5% to -54.2%.

Compared with `CC(C)CN1C(=O)CO[C@@H]2CNC[C@H]21`, `Cc1noc([C@@H]2C[C@H]3OCC[C@H]3N(C(C)C)C2)n1` is lower in INHIBITION: -4.26% for the first, -89.1% for the second.

Compared with `Fc1ccccc1CC1CCN(Cc2ccccn2)CC1`, `OCCN1CCCC(c2cccc(-c3ccccc3F)n2)C1` (configuration not stated) is higher in INHIBITION: 70.4% for the first, 83.4% for the second.

First: Cc1cccc(CN2CC[C@H]3C[C@@H](C)O[C@@H]3C2)n1
Second: Cc1cccc(CN2CC[C@H]3C[C@H](C)O[C@@H]3C2)n1
The INHIBITION of the first is lower: -46.7% for the first, -37.4% for the second.

Compared with `C[C@@H]1C[C@@H]2CCN(Cc3ccccn3)C[C@H]2O1`, `C[C@H]1C[C@@H]2CCN(Cc3ccccn3)C[C@H]2O1` is lower in INHIBITION: -25.2% for the first, -59.7% for the second.

Going from `CN1CCC2(Cc3ccccc3NC2=O)C1` (configuration not stated) to `CNc1ncccc1C(=O)N1CCN(C)C2(CCN(C)CC2)C1`, the INHIBITION falls from 8.23% to -111%.

Compared with `Cc1nn(C)c2ncc(S(=O)(=O)N3CCN4CCCC4C3)cc12` (configuration not stated), `Cc1noc(C)c1CC(=O)N1CCCN(Cc2cscn2)CC1` is higher in INHIBITION: -67.5% for the first, 63.9% for the second.

Going from `CC(c1cn2ncsc2n1)n1cc2[nH]cccc-2c1=O` (configuration not stated) to `COCCn1cncc1Cn1ncc2ccccc2c1=O`, the INHIBITION rises from -131% to -74.4%.

Compared with `CO[C@@H]1CN(Cc2scnc2C)[C@@H]2CCCO[C@@H]21`, `CCO[C@@H]1CC[C@H]2[C@H]1OCCN2Cc1ccoc1` is lower in INHIBITION: -39.6% for the first, -43.3% for the second.

Compared with `CC(=O)N1CCCC2(CN(Cc3ccncc3)CCO2)C1` (configuration not stated), `CCS(=O)(=O)N1CCC2(C1)C(=O)N(C)CCN2Cc1ccncc1` (configuration not stated) is lower in INHIBITION: -47.6% for the first, -177% for the second.

Going from `CN1CCC(N(C)C[C@H]2CC[C@@H](Cc3ccc4occc4c3)O2)CC1` to `Fc1ccccc1-c1cccc(C2CCCN(C3CCOCC3)C2)n1` (configuration not stated), the INHIBITION falls from 85.8% to 82.3%.

Compared with `CCc1nc(CN2CCN(C(=O)Cc3c(C)noc3C)CC2)cs1`, `Cc1noc(C)c1CC(=O)N1CCN(Cc2cscn2)CC1` is lower in INHIBITION: -46.1% for the first, -151% for the second.

Going from `COc1cccc(CNC(C)c2ccc(-n3ccnc3)cc2)c1O` (configuration not stated) to `CCOc1cccc(CNC(C)c2ccc(-n3ccnc3)cc2)c1O` (configuration not stated), the INHIBITION falls from 79.5% to 75%.

First: COc1ccccc1CNC(C)c1ccc(-n2ccnc2)cc1 (configuration not stated)
Second: CN(C)CCN(C)C(=O)Cn1cccc2cc(-c3ccc(F)cc3)nc1-2
The INHIBITION of the first is lower: 78.4% for the first, 86.8% for the second.

Compared with `CC(Cc1c(F)cccc1F)NC(=O)CSCC(N)=O` (configuration not stated), `CCc1cccc2c(CC(=O)N(C)CCN(C)C)c(C)[nH]c12` is higher in INHIBITION: -46.4% for the first, 18.4% for the second.

First: Nc1cnc(-c2cccc3c2CCNC3)cn1
Second: COc1cccc(C2SCC(=O)Nc3ccsc32)c1 (configuration not stated)
The INHIBITION of the first is higher: -39.4% for the first, -108% for the second.

Compared with `CC1(C)CC2(CCO1)NC(=O)c1cc(Br)ccc1-n1nnnc12` (configuration not stated), `Cc1nc(CN2CCN(C(=O)COc3c(C)ccc(C)c3C)CC2)no1` is lower in INHIBITION: -59.6% for the first, -66.3% for the second.

Going from `c1cc(CN2C[C@@H]3COC[C@]3(COCC3CC3)C2)ccn1` to `Cc1cc(CN2C[C@@H]3COC[C@]3(COCC(=O)N(C)C)C2)no1`, the INHIBITION falls from -11.9% to -23%.

Going from `COc1cccc(CC(=O)N2CCCSCC2CN2CCCC2)c1` (configuration not stated) to `COc1cccc(OCC(=O)N2CCCSCC2CN2CCOCC2)c1` (configuration not stated), the INHIBITION falls from 54.7% to -105%.

Compared with `O=C(COc1ccc(F)cc1)N1CCCSCC1CN1CCOCC1` (configuration not stated), `O=C1N(Cc2ccccn2)C[C@H]2CN(C3CCOCC3)CCN12` is lower in INHIBITION: -80.2% for the first, -92.3% for the second.

Compared with `O=C1NC[C@H]2CN(C3CCOCC3)CCN12`, `CCN1C(=O)C2(CCCCC2)NC12CCSCC2` is higher in INHIBITION: -118% for the first, -40% for the second.

Compared with `c1ccc(CO[C@@H]2CN(Cc3ccoc3)[C@@H]3COC[C@@H]32)nc1`, `CCc1[nH]c2c(CNc3nccc(N)n3)cc(F)cc2c1C` is higher in INHIBITION: -37.1% for the first, 85.6% for the second.

Going from `Cc1cc(CNc2nccc(N)n2)c2[nH]c(C)c(C)c2c1` to `CCc1[nH]c2c(CNc3nccc(N)n3)cc(C)cc2c1C`, the INHIBITION rises from 79.5% to 90.9%.
